Assay results: PubChem BioAssay (NCATS)
Results filed as inconclusive are left out. Active and inactive are the calls of the source. Unless noted, calls follow the shape of the dose curve; as a rule, active = well fitted curve in either direction with a large enough effect (not every such curve was filed as active); inconclusive = small, poorly fitted or top-dose-only effect, or another doubt; inactive = flat fitted curve, though single readings scatter.

Columns and labels:
[1] = target: Lysosomal acid glucosylceramidase (Homo sapiens) (UniProt P04062); assay: Glucocerebrosidase-p2 (AID 348; in the data active = potency below about 10 µM; also: potency is read from the fitted curve at half-maximal effect); settings: purified GBA, blue fluorogenic substrate, 40 min
Summary of the method: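 Compounds titrated from 0.6 nM upwards against 0.2 nM enzyme in pH 5.9 citric acid/KH2PO4, taurocholate, tween-20; blue fluorogenic substrate 80 uM, 40 min room temperature, stopped and read Ex 365/Em 440 for AC50.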

[2] = AP1 Signaling Pathway (AID 357); settings: ME-180 AP-1-bla reporter, EGF-induced, beta-lactamase ratio, 5 h; at 7.69 µM (top of the series) unless noted;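 also: ME-180 reporter cells stimulated with EGF at its EC50 level; % is scaled to controls: 0 for no effect and ±100 for the full control effect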
Summary of the method: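 In this screen, ME-180 cells in Opti-MEM with 0.5% dialyzed FBS received EC50 EGF and compound titrations for 5 h. AP-1 reporter beta-lactamase was detected via CCF4 ratio, giving AC50 for positive and negative modulators.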

[3] = target: Cytochrome P450 1A2 (Homo sapiens) (UniProt P05177); assay: p450-cyp1a2 (AID 410; calls by dose curve; also: potency is read from the fitted curve at half-maximal effect;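 as to activity change, negative = inhibition: -100% = full effect of reference inhibitor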); settings: recombinant CYP1A2, luciferin-ME demethylation, luminescence; series mostly up to 57 µM
Summary of the method: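 Luminescent readout of luciferin formed from Luciferin-ME by human CYP1A2; data normalized against complete inhibition by 57 uM furafylline. Enzyme 20nM, substrate 100uM at Km, 100mM KPO4 buffer, 60 min reaction at room temperature.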

[4] = NFAT Signaling Pathway (AID 444); settings: Jurkat NFAT-bla M1, carbachol, beta-lactamase ratio, 5 h; at 7.69 µM (top of the series) unless noted;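 also: carbachol stimulus at about its EC50 of 1 µM final; % is scaled to controls: 0 for no effect and ±100 for the full control effect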
Summary of the method: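 Jurkat cells carrying an NFAT-driven β-lactamase reporter and co-transfected muscarinic M1 receptor were treated with compound plus carbachol (1 uM final, an EC50 level) for 5 h at 37 °C. CCF4 loading followed for 1 h at RT; 460/530 nm ratio gave %activity.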

[5] = Stat Signaling Pathway (AID 446); settings: ME-180 SIE beta-lactamase reporter, IL-6 stimulated, 5 h; at 7.69 µM (top of the series) unless noted;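 also: ME-180 cervical cancer cells given 40 pM IL-6 alongside compound; SIE-controlled beta-lactamase reporter measured as 460/530 nm FRET emission ratio; % is scaled to controls: 0 for no effect and ±100 for the full control effect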
Summary of the method: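 Screening format detects activators and inhibitors alike: ME-180 SIE-bla cells stimulated at 40 pM IL-6 for 5 hrs with compound, then dual-emission beta-lactamase read at 405 nm excitation.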

[6] = target: Glucocorticoid receptor (Homo sapiens) (UniProt P04150); assay: GR-EFC Redistribution (AID 451; calls by dose curve; also: potency is read from the fitted curve at half-maximal effect); settings: CHO-K1 GR-EFC translocation, beta-gal luminescence, 2 h
Summary of the method: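 CHO-K1 cells stably expressing nuclear-localized β-gal enzyme acceptor and GR fused C-terminally to the enzyme donor fragment; ligand-driven nuclear translocation restores β-gal by complementation. Compounds titrated up to 46 uM final, 2 h at 37 °C; luminescence read.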

[7] = target: Mitogen-activated protein kinase 10 (Mus musculus) (UniProt Q61831); assay: JNK3 AlphaScreen Assay (AID 530); settings: JNK3 lysate, c-Jun phosphorylation; series mostly up to 57.1 µM;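 also: kinase came from lysate of stimulated human HepG2 cells; signal reports phosphorylation of biotinylated GST-cJun 1-79 at Ser73 with 10 µM ATP; % is scaled to controls: 0 for no effect and ±100 for the full control effect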
Summary of the method: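 Inhibitors reduce antibody binding to phosphorylated biotin-cJun, lowering AlphaScreen luminescence. Lysates from HepG2 cells pre-activated by IL-1beta plus TNF-alpha supplied JNK3; compounds were titrated.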

[8] = target: 3',5'-cyclic-AMP phosphodiesterase 4B (Homo sapiens) (UniProt Q07343); assay: qHTS Assay for Inhibitors of PDE-IV (AID 607; active = well fitted activation curve with a large enough effect in the main read-out, with a control signal flat, not every such curve was filed as active; also: % of control where 0% means no effect); settings: HEK293 ACTOne CNG channel cells, membrane potential fluorescence; series mostly up to 22.9 µM
Summary of the method: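 The readout is membrane depolarisation from a cAMP-sensing CNG channel, detected with a potential dye at ex 535/em 590. Cells were HEK293-derived (endogenous PDE-IV) at 1000 cells/well, titrated up to 22.9 uM final.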

[9] = target: Cytochrome P450 3A4 (Homo sapiens) (UniProt P08684); assay: qHTS Assay for Inhibitors and Substrates of Cytochrome P450 3A4 (AID 884; active = well fitted curve in the direction sought with a large enough effect; an effect the other way counts as inactive or inconclusive; also: nearly all actives have a fitted effect of over 50% in size; also: potency is read from the fitted curve at half-maximal effect); settings: recombinant CYP3A4, Luciferin-PPXE luminescence; series mostly up to 57.1 µM
Summary of the method: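 20 nM human CYP3A4 with 25 uM Luciferin-PPXE (at KM) in 200 mM KPO4, preincubated 10 min with compound; NADPH regeneration started a 60 min RT reaction. Luciferin detected by luminescence, normalized to 57 uM ketoconazole as full inhibition.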

[10] = target: Cytochrome P450 3A4 (Homo sapiens) (UniProt P08684); assay: qHTS Assay for Activators of Cytochrome P450 3A4 (AID 885; active = well fitted curve in the direction sought with a large enough effect; an effect the other way counts as inactive or inconclusive; also: nearly all actives have a fitted effect of over 65% in size; also: potency is read from the fitted curve at half-maximal effect); settings: recombinant CYP3A4, Luciferin-PPXE luminescence, 60 min; series mostly up to 57.1 µM
Summary of the method: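 Steps: enzyme/substrate mix dispensed; compound added, 10 min RT; NADPH regeneration solution added, 60 min RT; luciferin detection buffer stops reaction; 20 min later luminescence measured.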

[11] = target: Cytochrome P450 2D6 (Homo sapiens) (UniProt P10635); assay: qHTS Assay for Inhibitors and Substrates of Cytochrome P450 2D6 (AID 891; active = well fitted curve in the direction sought with a large enough effect; an effect the other way counts as inactive or inconclusive; also: potency is read from the fitted curve at half-maximal effect; nearly all actives have a fitted effect of over 60% in size); settings: recombinant CYP2D6, luciferin-ME EGE luminescence; series mostly up to 57.1 µM
Summary of the method: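 Human CYP2D6 (5 nM) with 30 uM Luciferin-ME EGE (at Km) in 100 mM KPO4, compound preincubated 10 min, then NADPH regeneration system for 60 min at room temperature. Luciferin read by luminescence; normalized to 1.43 uM quinidine.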

[12] = qHTS Assay for Lipid Storage Modulators (AID 1519; calls by dose curve); settings: Drosophila S3 cells, BODIPY lipid droplet/cell ratio, laser cytometry, cells loaded with oleic acid; for activity change, negative = inhibition: at 57.5 µM (top of the series)
Summary of the method: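 Cells seeded at 5,000 per well were treated with compounds over a concentration series and loaded with oleic acid (400 uM, as added). Lipid droplet fluorescence (488 nm excitation, 500-530 nm channel) was read by laser-scanning cytometry and normalized to 20 uM Triacsin C.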

[13] = Primary qHTS for small molecule stabilizers of the endoplasmic reticulum resident proteome: Secreted ER Calcium Modulated Protein (SERCaMP) assay (AID 1508630; active = well fitted curve in the direction sought with a large enough effect; an effect the other way counts as inactive or inconclusive; also: % is scaled to controls: 0 for no effect and ±100 for the full control effect); settings: SH-SY5Y GLuc-SERCaMP (Gaussia luciferase released on ER calcium loss) secretion, thapsigargin, luminescence; series mostly up to 38.4 µM
Summary of the method: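 GLuc-SERCaMP-expressing SH-SY5Y cells, pretreated 16 h with compound, are challenged with thapsigargin to empty ER calcium stores; after 4 h, coelenterazine is added directly to the medium and luminescence is imaged.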

[14] = target: Cytochrome P450 2C19 (Homo sapiens) (UniProt P33261); assay: qHTS Assay for Inhibitors and Substrates of Cytochrome P450 2C19 (AID 899; active = well fitted curve in the direction sought with a large enough effect; an effect the other way counts as inactive or inconclusive; also: potency is read from the fitted curve at half-maximal effect; nearly all actives have a fitted effect of over 60% in size); settings: recombinant CYP2C19, luciferin-H EGE luminescence; series mostly up to 57.1 µM
Summary of the method: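 In 50mM KPO4, the reaction held 5nM enzyme and KM-level (10uM) Luciferin-H EGE; it ran 60 min at 37C after NADPH regeneration and a 10 min compound preincubation. Luminescence values were scaled to 57uM ketoconazole as complete inhibition.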

[15] = qHTS Assay for Identification of Small Molecule Agonists for Hypoxia Response Element Signaling Pathway (AID 914; active = well fitted activation curve with a large enough effect in the signal ratio, with a control signal flat, not every such curve was filed as active; the % refers to the signal ratio; also: % of control where 0% means no effect); settings: ME-180 (cervical carcinoma) HRE-bla reporter, beta-lactamase ratio, CoCl2, 17 h; activation: stronger effect = higher value
Summary of the method: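 Compounds in a titration series were added to ME-180 reporter cells alongside an EC50 level of CoCl2. After 17 hours, beta-lactamase activity was read as the 460nm/530nm emission ratio of CCF4, giving AC50 values.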

[16] = measured here: cell count channel max response
[17] = measured here: lipid channel max response

Sequence of Glucocorticoid receptor (Homo sapiens) (P04150 whole entry, looked up, the tested form may be a part): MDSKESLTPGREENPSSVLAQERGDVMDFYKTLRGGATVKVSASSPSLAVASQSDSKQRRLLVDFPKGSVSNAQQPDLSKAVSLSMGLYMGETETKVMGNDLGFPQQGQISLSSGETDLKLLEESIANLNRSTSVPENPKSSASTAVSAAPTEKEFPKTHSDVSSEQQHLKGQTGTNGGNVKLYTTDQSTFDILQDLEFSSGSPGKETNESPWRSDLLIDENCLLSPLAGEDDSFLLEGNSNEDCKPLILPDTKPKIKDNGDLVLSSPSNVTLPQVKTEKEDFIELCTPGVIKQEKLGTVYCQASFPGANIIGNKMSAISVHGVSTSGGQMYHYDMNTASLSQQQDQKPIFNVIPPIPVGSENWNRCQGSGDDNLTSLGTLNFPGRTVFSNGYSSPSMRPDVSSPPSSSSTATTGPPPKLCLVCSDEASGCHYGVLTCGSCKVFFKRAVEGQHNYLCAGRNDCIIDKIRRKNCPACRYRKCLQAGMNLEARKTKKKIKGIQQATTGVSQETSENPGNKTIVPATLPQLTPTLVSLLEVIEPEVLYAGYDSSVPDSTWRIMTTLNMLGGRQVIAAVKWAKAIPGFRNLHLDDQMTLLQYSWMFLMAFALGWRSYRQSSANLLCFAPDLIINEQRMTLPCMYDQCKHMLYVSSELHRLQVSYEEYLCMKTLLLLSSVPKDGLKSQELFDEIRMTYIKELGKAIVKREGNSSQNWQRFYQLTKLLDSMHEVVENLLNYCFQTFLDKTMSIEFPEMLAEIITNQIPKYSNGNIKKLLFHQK
Sequence of Cytochrome P450 3A4 (Homo sapiens) (P08684 whole entry, looked up): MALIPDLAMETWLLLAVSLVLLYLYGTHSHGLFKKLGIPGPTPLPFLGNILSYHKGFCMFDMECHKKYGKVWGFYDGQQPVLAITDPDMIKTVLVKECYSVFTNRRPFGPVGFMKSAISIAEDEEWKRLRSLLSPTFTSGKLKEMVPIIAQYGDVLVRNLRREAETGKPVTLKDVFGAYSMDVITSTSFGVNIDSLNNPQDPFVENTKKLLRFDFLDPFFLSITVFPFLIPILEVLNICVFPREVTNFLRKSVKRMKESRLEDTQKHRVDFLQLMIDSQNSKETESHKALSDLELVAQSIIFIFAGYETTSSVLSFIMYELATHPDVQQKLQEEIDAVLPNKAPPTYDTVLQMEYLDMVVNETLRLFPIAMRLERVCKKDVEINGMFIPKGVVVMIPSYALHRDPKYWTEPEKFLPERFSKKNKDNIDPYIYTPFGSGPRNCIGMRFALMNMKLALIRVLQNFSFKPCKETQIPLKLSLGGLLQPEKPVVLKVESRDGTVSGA
Sequence of Lysosomal acid glucosylceramidase (Homo sapiens) (P04062 whole entry, looked up): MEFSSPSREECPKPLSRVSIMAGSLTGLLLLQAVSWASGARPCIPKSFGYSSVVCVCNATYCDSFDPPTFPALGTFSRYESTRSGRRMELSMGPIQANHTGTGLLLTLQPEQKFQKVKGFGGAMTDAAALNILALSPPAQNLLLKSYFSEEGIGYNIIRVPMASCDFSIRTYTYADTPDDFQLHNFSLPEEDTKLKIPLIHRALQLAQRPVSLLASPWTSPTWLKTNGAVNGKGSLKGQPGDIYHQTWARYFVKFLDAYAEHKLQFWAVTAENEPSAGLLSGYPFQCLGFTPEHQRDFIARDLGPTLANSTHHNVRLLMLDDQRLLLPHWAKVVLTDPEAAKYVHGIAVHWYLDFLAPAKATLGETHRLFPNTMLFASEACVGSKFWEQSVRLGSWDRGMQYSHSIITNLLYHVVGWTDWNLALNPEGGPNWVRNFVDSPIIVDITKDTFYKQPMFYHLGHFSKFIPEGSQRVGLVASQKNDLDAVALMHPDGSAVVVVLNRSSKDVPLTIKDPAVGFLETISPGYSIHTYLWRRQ
Sequence of 3',5'-cyclic-AMP phosphodiesterase 4B (Homo sapiens) (Q07343 whole entry, looked up): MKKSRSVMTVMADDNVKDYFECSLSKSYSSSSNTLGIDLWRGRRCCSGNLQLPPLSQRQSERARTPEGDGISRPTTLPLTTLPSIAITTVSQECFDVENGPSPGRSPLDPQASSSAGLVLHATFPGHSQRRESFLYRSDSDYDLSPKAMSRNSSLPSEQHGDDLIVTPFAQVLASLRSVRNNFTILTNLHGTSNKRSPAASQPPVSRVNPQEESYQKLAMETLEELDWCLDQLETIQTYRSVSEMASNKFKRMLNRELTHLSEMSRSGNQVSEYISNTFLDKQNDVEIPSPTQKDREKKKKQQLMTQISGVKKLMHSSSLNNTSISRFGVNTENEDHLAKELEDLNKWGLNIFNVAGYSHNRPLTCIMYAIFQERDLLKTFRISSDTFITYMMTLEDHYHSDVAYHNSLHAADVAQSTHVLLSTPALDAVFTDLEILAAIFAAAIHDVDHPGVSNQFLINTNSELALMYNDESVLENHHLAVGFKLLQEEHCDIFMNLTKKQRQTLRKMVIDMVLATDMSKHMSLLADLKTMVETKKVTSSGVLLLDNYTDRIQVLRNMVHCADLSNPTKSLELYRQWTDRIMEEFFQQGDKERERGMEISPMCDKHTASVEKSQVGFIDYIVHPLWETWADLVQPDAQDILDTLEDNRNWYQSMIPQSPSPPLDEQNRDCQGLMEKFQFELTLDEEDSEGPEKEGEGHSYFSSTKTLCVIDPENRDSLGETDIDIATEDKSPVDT
Sequence of Cytochrome P450 1A2 (Homo sapiens) (P05177 whole entry, looked up): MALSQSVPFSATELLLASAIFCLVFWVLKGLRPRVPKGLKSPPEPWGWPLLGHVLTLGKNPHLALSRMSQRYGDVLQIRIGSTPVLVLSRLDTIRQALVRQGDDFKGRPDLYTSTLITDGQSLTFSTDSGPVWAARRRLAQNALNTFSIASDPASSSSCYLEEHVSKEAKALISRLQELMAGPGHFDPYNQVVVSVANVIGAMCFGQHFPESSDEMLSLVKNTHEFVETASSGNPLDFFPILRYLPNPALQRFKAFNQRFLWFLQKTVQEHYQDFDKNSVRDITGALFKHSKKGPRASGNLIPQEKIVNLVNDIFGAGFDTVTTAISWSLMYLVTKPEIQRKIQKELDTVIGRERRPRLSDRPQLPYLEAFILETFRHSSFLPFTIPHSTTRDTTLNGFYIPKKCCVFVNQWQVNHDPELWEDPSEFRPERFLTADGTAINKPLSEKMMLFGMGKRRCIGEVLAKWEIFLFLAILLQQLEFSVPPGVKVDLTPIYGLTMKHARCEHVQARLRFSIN
Sequence of Cytochrome P450 2D6 (Homo sapiens) (P10635 whole entry, looked up): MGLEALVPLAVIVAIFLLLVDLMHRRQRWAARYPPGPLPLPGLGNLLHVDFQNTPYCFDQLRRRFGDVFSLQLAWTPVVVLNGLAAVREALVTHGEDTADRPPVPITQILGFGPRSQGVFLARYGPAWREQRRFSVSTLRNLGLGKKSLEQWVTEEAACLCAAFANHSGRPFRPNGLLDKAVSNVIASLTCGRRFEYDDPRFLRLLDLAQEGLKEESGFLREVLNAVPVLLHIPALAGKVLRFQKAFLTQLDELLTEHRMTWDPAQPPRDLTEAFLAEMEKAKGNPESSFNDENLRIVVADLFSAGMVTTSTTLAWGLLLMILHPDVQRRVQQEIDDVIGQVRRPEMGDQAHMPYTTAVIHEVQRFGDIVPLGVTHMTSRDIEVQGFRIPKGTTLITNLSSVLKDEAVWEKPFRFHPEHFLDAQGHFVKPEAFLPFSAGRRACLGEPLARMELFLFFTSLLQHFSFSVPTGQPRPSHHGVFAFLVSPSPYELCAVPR
Sequence of Cytochrome P450 2C19 (Homo sapiens) (P33261 whole entry, looked up): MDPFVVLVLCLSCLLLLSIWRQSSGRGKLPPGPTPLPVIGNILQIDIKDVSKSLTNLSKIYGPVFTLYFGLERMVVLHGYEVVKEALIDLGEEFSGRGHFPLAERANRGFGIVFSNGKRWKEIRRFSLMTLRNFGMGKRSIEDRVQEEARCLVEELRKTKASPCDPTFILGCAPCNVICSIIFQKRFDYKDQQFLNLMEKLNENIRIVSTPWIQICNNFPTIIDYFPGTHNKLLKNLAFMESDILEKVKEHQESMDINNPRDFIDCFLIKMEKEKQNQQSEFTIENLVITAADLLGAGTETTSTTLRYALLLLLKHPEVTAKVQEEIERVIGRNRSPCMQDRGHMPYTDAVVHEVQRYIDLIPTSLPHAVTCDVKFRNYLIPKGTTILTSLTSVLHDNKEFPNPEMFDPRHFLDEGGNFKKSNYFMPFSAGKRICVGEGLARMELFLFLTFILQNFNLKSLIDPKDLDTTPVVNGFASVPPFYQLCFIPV

| SMILES | Potency [1] | activity change, negative = inhibition [2] | Potency [3] | activity change, negative = inhibition [4] | activity, negative = inhibition [5] | Potency [6] | outcome [7] | Potency [8] | Potency [9] | Potency [10] | Potency [11] | activity change, negative = inhibition [12] | max response [12, 16] [%] | max response [12, 17] [%] | Potency [13] | Potency [14] | activation [15] |
| --- | --- | --- | --- | --- | --- | --- | --- | --- | --- | --- | --- | --- | --- | --- | --- | --- | --- |
| CS(=O)(=O)N1CCC2(CCN(C(c3ccccc3)c3ccccc3)CC2)CC1 | > 11.4 µM (inactive) | -4.08% (inactive) | inactive | -8.24% (inactive) | 3.12% (inactive) | > 46 µM (inactive) | inactive | inactive | inactive | 12.6 µM (active) | 3.16 µM (active) | 0.47% (inactive) | -0.926 | 0.776 | inactive |  |  |
| O=C(Oc1ccccc1)N1CCC2(CC1)CCN(c1ccccc1)CC2 | > 11.4 µM (inactive) | 20.6% (inactive) | inactive | -26.1% (inactive) | -1.28% (inactive) | > 46 µM (inactive) | inactive | inactive | inactive | 3.16 µM (active) |  | -1.08% (inactive) | -1.11 | -1.37 | inactive |  |  |
| O=C(c1cccc(F)c1)N1CCC2(CC1)CCN(c1cccc(-c3ccccc3)c1)CC2 | > 11.4 µM (inactive) | -4.91% (inactive) | 20 µM (active) | 4.3% (inactive) | -10.4% (inactive) | > 46 µM (inactive) | inactive | inactive | inactive | 5.01 µM (active) |  | -5.71% (inactive) | -11.6 | -13.5 | inactive |  |  |
| COC(=O)N1CCC2(CCN(Cc3nccs3)CC2)CC1 | > 11.4 µM (inactive) | -10.7% (inactive) | inactive | -25.8% (inactive) | 0.339% (inactive) | > 46 µM (inactive) | inactive | inactive | inactive |  |  | 2.86% (inactive) | 6.91 | 13.2 | inactive |  |  |
| O=C(c1cnccn1)N1CCC2(CCCN(c3ccccc3)C2)CC1 | > 11.4 µM (inactive) | 13.8% (inactive) | inactive | 5.12% (inactive) | -11.6% (inactive) | > 46 µM (inactive) | inactive | inactive | 1.58 µM (active) | inactive |  | 4.73% (inactive) | 21.1 | 29.2 | inactive | 0.501 µM (active) |  |
| O=C(c1ccncc1)N1CCC2(CC1)CN(C(c1ccccc1)c1ccccc1)C2 | > 11.4 µM (inactive) | 4.62% (inactive) | 15.8 µM (active) | 16.7% (inactive) | -10.1% (inactive) | > 46 µM (inactive) | inactive | inactive | inactive | 3.98 µM (active) | 0.0251 µM (active) | 4.23% (inactive) | -4.87 | 3.6 | inactive |  |  |
| O=C(c1ccco1)N1CCC2(CCCN(C(c3ccccc3)c3ccccc3)C2)CC1 | > 11.4 µM (inactive) | 26.1% (inactive) | 15.8 µM (active) | -80.8% (active) | 19.8% (inactive) | > 46 µM (inactive) | inactive | inactive |  | inactive |  | 2.05% (inactive) | 10.3 | 13.5 | inactive |  |  |
| O=C(c1cccc(F)c1)N1CCC2(CC1)CCN(c1ccccc1)CC2 | > 11.4 µM (inactive) | -0.371% (inactive) | 15.8 µM (active) | -2.46% (inactive) | -10.8% (inactive) | > 46 µM (inactive) | inactive | inactive | inactive | 7.94 µM (active) |  | 3.88% (inactive) | -3.82 | 4.22 | inactive |  |  |
| CC(C)NC(=O)N1CCCC2(CCN(S(=O)(=O)c3ccccc3)CC2)C1 | > 11.4 µM (inactive) | -4.26% (inactive) | inactive | -5.06% (inactive) | -5.18% (inactive) | > 46 µM (inactive) | inactive | inactive | 7.94 µM (active) | inactive | 0.316 µM (active) | 4.51% (inactive) | 20 | 26.7 | inactive |  |  |
| O=C(c1cnccn1)N1CCC2(CC1)CCN(C(c1ccccc1)c1ccccc1)CC2 | > 11.4 µM (inactive) | 8.38% (inactive) | 10 µM (active) | -20.1% (inactive) | 6.95% (inactive) | > 46 µM (inactive) | inactive | inactive | inactive | 3.16 µM (active) | 3.98 µM (active) | 1.71% (inactive) | 1.55 | 5.2 | inactive |  |  |
| Cc1noc(C)c1C(=O)N1CCC2(CCCN(C(=O)Nc3cccc(F)c3)C2)CC1 | > 11.4 µM (inactive) | -3.17% (inactive) | 15.8 µM (active) | -8.48% (inactive) | -0.0561% (inactive) | > 46 µM (inactive) | inactive | inactive |  | inactive |  | 5.45% (inactive) | 9.33 | 19.9 | inactive |  |  |
| O=C(c1ccco1)N1CCC2(CC1)CN(c1ccccc1)C2 | > 11.4 µM (inactive) | -1.6% (inactive) | inactive | 28.4% (inactive) | -9.25% (inactive) | > 46 µM (inactive) | inactive | inactive | inactive | 15.8 µM (active) |  | 6.46% (inactive) | 15.8 | 25.8 | inactive |  | -3.45% (inactive) |
